Results from PubChem BioAssay (Tox21).
“And” between values parts separate entries of the source, which are not always exact repeats. Equal entries are not always repeated. Records with an inconclusive call do not appear. Some structures have more than one record in an assay (separate samples or runs), and their calls can disagree. The source made the active and inactive calls. Unless noted, the call rests on the fitted dose curve.

How the values were obtained:
[1] = Nuclear factor erythroid 2-related factor 2/antioxidant responsive element (Nrf2/ARE) small molecule agonists: qHTS cell viability counter screen in human keratinocytes (AID 1919968; active means well fitted curve in the direction sought with a large enough effect in the repeat runs; an effect the other way counts as inactive or inconclusive; further: nearly all actives have a fitted effect of over 55% in size)
How it was run: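 Viability counter-screen: KeratinoSens reporter cells, DMSO-delivered compounds, 23 h at 37 C, CellTiter-Fluor fluorescence.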

[2] = molecular target: Gonadotropin-releasing hormone receptor (Homo sapiens) (UniProt P30968); assay: Human gonadotropin-releasing hormone receptor (GnRHR) small molecule agonists, calcium flux assay in GnRHR-HEK293 cells (AID 1920063); further: nearly all actives have a fitted effect of over 35% in size
How it was run: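 Tox21-format agonist screen using human GnRHR-expressing HEK293 cells and a fluorescent calcium dye; kinetic 3-min fluorescence reading after compound addition, 15-point concentration series run in triplicate.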

[3] = molecular target: KiSS-1 receptor (Homo sapiens) (UniProt Q969F8); assay: Human kisspeptin (KISS1R) small molecule agonists, calcium flux assay in KISS1R-HEK293 cells (AID 1920064; active means well fitted curve in the direction sought with a large enough effect in the repeat runs; an effect the other way counts as inactive or inconclusive)
How it was run: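 Intracellular calcium mobilization in KISS1R-HEK293 cells was recorded by fluorescence (Ex/Em 480/540) for 3 min following compound addition to cells pre-loaded 1 h with calcium dye.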

[4] = G protein-coupled receptor (GPCR) small molecule agonists, calcium flux assay: HEK293 wild type cell line counter screen (AID 1920065)
How it was run: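 In this agonist-mode screen, ATP is the positive control and DMSO the vehicle. Cells grow 18 h before a 1 h dye incubation at 37 C; signal is taken at Ex/Em 480/540 over 3 min.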

[5] = p53 small molecule agonists, cell-based qHTS assay with human liver microsomes (AID 1963577);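 further: p53 response element beta-lactamase reporter cells with liver microsomes plus NADPH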
How it was run: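 p53RE-bla cells; 5 h settle, 37 C/5% CO2; cpd + HLM 0.5 mg/mL + NADPH 0.5 mg/mL (final); 16 h 37 C; LiveBLAzer 2 h RT dark; fluorescence readout.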

[6] = p53 small molecule agonists, cell-based qHTS assay with rat liver microsomes (AID 1963578)
How it was run: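 Rat liver microsome activation: microsomes 0.5 mg/mL, NADPH 0.5 mg/mL final; p53RE-bla cells, 16 h 37 C; LiveBLAzer readout, 2 h RT dark.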

[7] = p53 small molecule agonists, cell-based qHTS assay with human liver microsomes: qHTS cell viability counter screen (AID 1963579); further: nearly all actives have a fitted effect of over 45% in size; further: potency means the concentration at half of the fitted maximal effect
How it was run: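 Luminescent CellTiter-Glo read-out, 30 min at room temperature, gauged cytotoxicity in p53RE-bla cells exposed 16 h at 37 C to DMSO-dissolved compounds with metabolic activation by human liver microsomes and NADPH, each 0.5 mg/mL final.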

[8] = p53 small molecule agonists, cell-based qHTS assay with rat liver microsomes: qHTS cell viability counter screen (AID 1963580); further: nearly all actives have a fitted effect of over 45% in size; further: potency means the concentration at half of the fitted maximal effect
How it was run: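 p53RE-bla HCT-116 cells (4,000/well) rested 5 h at 37 C, then given Tox21 compounds in DMSO with rat liver microsomes (0.5 mg/mL final) plus NADPH (0.5 mg/mL final) for 16 h at 37 C. Viability read by CellTiter-Glo luminescence after 30 min at room temperature.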

[9] = p53 small molecule agonists, cell-based qHTS assay: qHTS cell viability counter screen (AID 1963581); further: nearly all actives have a fitted effect of over 45% in size
How it was run: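 Compounds are pinned onto HCT-116 p53RE-bla cells and left 16 h at 37 C. Following the reporter FRET read, ATP is quantified by CellTiter-Glo luminescence after 30 min at room temperature.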

[10] = p53 small molecule agonists, cell-based qHTS assay (AID 1963582; active means well fitted activation curve with a large enough effect in the signal ratio in the repeat runs, not every such curve was filed as active; the % refers to the signal ratio)
How it was run: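 Agonist activity was scored from beta-lactamase FRET fluorescence in p53RE-bla cells treated 16 h at 37 C with compounds in DMSO, substrate incubation being 2 h at room temperature.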

[11] = molecular target: 5-hydroxytryptamine receptor 2A (Homo sapiens) (UniProt P28223); assay: 5-hydroxytryptamine receptor 2A (HTR2A) small molecule antagonists, cell-based qHTS assay (AID 1963586); further: nearly all actives have a fitted effect of over 45% in size
How it was run: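 Antagonist-mode intracellular calcium assay: DOI (4 nM) added after 5 min compound pre-incubation at room temperature to dye-loaded HTR2A-CHO cells. Fluorescence followed for 3 min, sampled every second.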

[12] = molecular target: Muscarinic acetylcholine receptor M1 (Homo sapiens) (UniProt P11229); assay: Cholinergic receptor muscarinic 1 (CHRM1) small molecule agonists, cell-based qHTS assay (AID 1963589); further: nearly all actives have a fitted effect of over 35% in size
How it was run: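 Stable CHRM1-CHO cells (human receptor) were incubated 18 h, dye-loaded for 1 h at 37 C and exposed to test compounds for agonist activity, with calcium-dependent fluorescence followed kinetically.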

[13] = cAMP Responsive Elements (CRE) small molecule agonists, cell-based qHTS assay (AID 1963590)
How it was run: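 FRET-based beta-lactamase readout (LiveBLAzer B/G, 2 h RT) quantified CRE activation in HEK 293T CRE-bla cells after 3 h treatment with DMSO-dissolved compounds.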

[14] = cAMP Responsive Elements (CRE) small molecule antagonists, cell-based qHTS assay (AID 1963591; active means well fitted inhibition curve with a large enough effect in the signal ratio in the repeat runs, not every such curve was filed as active; the % refers to the signal ratio)
How it was run: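 qHTS in CRE-bla HEK 293T cells: compound in DMSO, then 0.25 uM NKH477 (final), 3 h at 37 °C/5% CO2; beta-lactamase FRET read-out after 2 h substrate incubation.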

[15] = molecular target: Beta-2 adrenergic receptor (Homo sapiens) (UniProt P07550); assay: Adrenergic beta2 receptor (ADRB2) small molecule antagonists, cell-based qHTS assay (AID 1963592); further: series mostly up to about 92 µM; nearly all actives have a fitted effect of over 50% in size
How it was run: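 Cells (CHO, stable ADRB2 overexpression) incubated 18-20hr at 37C; compounds added from DMSO; agonist mix (1nM isoproterenol, 100uM IBMX, 25uM Ro-20-1724) added; 0.5hr RT; d2-cAMP and anti-cAMP-cryptate added; 1hr RT; 665/615 nm read.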

[16] = molecular target: D(2) dopamine receptor (Homo sapiens) (UniProt P14416); assay: Dopamine D2 receptor (DRD2) small molecule agonists, cell-based qHTS assay (AID 1963594); further: nearly all actives have a fitted effect of over 35% in size
How it was run: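 HEK293 cells stably expressing DRD2 were cultured 24 h at 37 C, then given Ro20-1724 (0.1 mM final) and compounds for 10 min at room temperature. NKH477 (200nM) was then added for 30 min. cAMP was read by HTRF.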

[17] = molecular target: D(2) dopamine receptor (Homo sapiens) (UniProt P14416); assay: Dopamine D2 receptor (DRD2) small molecule antagonists, cell-based qHTS assay (AID 1963595; active means well fitted inhibition curve with a large enough effect in the signal ratio in the repeat runs, with a control signal flat; the % refers to the signal ratio)
How it was run: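 HEK293 cells stably expressing DRD2 were preincubated with 0.1 mM Ro20-1724, then with compound for 10 min at room temperature. Cells were stimulated with 200 nM NKH477 plus 12 nM quinpirole for 30 min, and cAMP was read by HTRF.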

[18] = molecular target: 5-hydroxytryptamine receptor 2A (Homo sapiens) (UniProt P28223); assay: 5-hydroxytryptamine receptor 2A (HTR2A) small molecule agonists, cell-based qHTS assay (AID 1963587); further: nearly all actives have a fitted effect of over 30% in size
How it was run: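 HTR2A-CHO cells, plated 18 h at 37 C/5% CO2, dye-loaded 1 h at 37 C; compounds in DMSO added by pin tool (agonist mode). Intracellular calcium flux read as kinetic fluorescence on FDSS over 2 min at 1 s intervals.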

[19] = molecular target: Muscarinic acetylcholine receptor M1 (Homo sapiens) (UniProt P11229); assay: Cholinergic receptor muscarinic 1 (CHRM1) small molecule antagonists, cell-based qHTS assay (AID 1963588); further: nearly all actives have a fitted effect of over 40% in size; further: potency means the concentration at half of the fitted maximal effect
How it was run: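 CHRM1-CHO calcium-flux assay, antagonist mode. Cells were seeded 18 h, dye-loaded 1 h at 37 C and given compound for 5 min at RT, then acetylcholine was added at 50nM. FDSS fluorescence was read 3 min; 15 concentrations, three runs.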

[20] = molecular target: Beta-2 adrenergic receptor (Homo sapiens) (UniProt P07550); assay: Adrenergic beta2 receptor (ADRB2) small molecule agonists, cell-based qHTS assay (AID 1963593);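 further: CHO cells stably overexpressing human ADRB2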
How it was run: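 CHO cells stably over-expressing ADRB2 were plated overnight at 37C, then dosed with compounds plus a stimulation mix containing 100uM IBMX and 25uM Ro-20-1724 for 0.5hr at room temperature. cAMP was measured by HTRF competition, 1hr.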
On the % scale 0 is the no-effect control and ±100 the full control effect.

Chain of Muscarinic acetylcholine receptor M1 (Homo sapiens) (P11229 whole entry, looked up): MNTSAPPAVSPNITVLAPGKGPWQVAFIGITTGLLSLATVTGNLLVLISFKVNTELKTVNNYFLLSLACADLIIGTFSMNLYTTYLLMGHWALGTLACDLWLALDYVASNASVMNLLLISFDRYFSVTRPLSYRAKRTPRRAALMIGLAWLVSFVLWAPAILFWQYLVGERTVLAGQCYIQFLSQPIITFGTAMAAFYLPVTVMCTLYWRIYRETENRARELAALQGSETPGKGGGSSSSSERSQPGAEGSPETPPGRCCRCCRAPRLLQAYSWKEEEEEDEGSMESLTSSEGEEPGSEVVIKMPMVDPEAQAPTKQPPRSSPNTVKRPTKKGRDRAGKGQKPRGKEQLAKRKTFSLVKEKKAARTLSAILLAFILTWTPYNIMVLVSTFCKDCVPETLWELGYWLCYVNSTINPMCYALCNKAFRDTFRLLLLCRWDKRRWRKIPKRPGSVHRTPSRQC
Chain of Gonadotropin-releasing hormone receptor (Homo sapiens) (P30968 whole entry, looked up): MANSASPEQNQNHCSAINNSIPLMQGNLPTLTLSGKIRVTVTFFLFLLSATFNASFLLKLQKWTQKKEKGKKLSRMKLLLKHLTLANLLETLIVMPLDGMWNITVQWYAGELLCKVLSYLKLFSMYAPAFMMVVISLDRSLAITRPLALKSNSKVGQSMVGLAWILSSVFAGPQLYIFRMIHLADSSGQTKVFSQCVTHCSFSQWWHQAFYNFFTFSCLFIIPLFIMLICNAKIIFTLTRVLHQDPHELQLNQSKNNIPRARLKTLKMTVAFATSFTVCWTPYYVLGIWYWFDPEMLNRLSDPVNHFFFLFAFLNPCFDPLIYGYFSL
Chain of KiSS-1 receptor (Homo sapiens) (Q969F8 whole entry, looked up): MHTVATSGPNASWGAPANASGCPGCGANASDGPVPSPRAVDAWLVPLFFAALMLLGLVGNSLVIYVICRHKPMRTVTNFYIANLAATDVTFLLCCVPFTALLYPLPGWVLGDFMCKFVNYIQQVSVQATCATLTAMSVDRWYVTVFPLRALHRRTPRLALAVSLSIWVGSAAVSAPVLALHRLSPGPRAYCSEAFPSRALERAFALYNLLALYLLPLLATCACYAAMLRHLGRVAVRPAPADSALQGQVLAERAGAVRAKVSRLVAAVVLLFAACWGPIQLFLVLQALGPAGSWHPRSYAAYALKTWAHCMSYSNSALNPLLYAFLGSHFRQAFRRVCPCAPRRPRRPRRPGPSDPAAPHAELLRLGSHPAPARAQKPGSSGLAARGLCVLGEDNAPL
Chain of D(2) dopamine receptor (Homo sapiens) (P14416 whole entry, looked up): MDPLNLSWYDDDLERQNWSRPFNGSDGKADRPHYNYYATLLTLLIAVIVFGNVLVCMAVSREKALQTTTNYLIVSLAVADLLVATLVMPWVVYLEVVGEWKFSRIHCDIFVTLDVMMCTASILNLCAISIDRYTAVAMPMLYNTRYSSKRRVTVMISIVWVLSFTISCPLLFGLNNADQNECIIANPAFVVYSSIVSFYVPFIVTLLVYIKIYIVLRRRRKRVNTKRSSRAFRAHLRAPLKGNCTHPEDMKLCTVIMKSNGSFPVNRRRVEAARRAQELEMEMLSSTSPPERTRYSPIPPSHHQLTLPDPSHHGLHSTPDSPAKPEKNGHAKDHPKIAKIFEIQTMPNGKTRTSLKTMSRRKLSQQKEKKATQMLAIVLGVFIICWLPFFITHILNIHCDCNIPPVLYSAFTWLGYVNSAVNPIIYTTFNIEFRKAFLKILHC
Chain of 5-hydroxytryptamine receptor 2A (Homo sapiens) (P28223 whole entry, looked up): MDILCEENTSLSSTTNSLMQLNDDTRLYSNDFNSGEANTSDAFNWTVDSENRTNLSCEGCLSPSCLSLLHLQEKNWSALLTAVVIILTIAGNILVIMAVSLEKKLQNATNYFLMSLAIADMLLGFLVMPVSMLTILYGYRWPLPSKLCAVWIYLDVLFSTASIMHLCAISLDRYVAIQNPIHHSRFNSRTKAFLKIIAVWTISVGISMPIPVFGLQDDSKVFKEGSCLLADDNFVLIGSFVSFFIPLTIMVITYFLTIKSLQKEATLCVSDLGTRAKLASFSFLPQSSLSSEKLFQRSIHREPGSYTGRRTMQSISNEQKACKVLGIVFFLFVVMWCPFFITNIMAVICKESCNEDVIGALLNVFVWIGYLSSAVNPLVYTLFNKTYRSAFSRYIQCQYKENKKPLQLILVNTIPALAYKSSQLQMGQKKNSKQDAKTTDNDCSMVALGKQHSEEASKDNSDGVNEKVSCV
Chain of Beta-2 adrenergic receptor (Homo sapiens) (P07550 whole entry, looked up): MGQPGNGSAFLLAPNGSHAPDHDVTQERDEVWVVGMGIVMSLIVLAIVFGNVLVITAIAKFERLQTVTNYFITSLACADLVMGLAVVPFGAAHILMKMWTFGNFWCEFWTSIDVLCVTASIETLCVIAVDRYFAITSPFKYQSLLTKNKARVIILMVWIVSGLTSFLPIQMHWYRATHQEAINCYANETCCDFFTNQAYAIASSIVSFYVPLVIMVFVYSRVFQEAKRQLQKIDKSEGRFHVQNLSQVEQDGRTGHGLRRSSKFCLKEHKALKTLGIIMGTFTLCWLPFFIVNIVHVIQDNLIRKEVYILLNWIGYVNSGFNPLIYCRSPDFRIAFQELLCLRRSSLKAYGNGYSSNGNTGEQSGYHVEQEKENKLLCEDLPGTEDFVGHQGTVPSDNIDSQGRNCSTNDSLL

CCC(C)C1N=C(C)C(C)S1 (stereo unspecified)
inactive: Potency [1] | Potency [2] | Potency [3] | Potency [4] | Potency [5] | Potency [6] | Potency [7] | Potency [8] | Potency [9] | Potency [10] | Potency [11] | Potency [12] | Potency [13] | Potency [14] | Potency [15] | Potency [16] | Potency [17]

O=C[C@H](O)[C@@H](O)[C@H](O)[C@H](O)CO
inactive: Potency [1] | Potency [2] | Potency [3] | Potency [4] | Potency [5] | Potency [6] | Potency [7] | Potency [8] | Potency [9] | Potency [10] | Potency [18] | Potency [19] | Potency [12] | Potency [13] | Potency [14] | Potency [15] | Potency [20] | Potency [16] | Potency [17]

CCCCCCCCCCCCCCCC(=O)OC
inactive: activity change, negative = cytotoxicity [1] 3.99% [at 19 µM] | activity change [2] 0.561% [at 11.8 µM, stronger effect = higher value] | activation [3] -2.17% [at 15.8 µM] | activation [4] 0.455% [at 11.8 µM] | activation [5] 0.811% [at 13.5 µM] | activation [6] 0.588% [at 13.6 µM] | activity change, negative = cytotoxicity [7] -1.62% [at 13.5 µM] | activity change, negative = cytotoxicity [8] -0.0573% [at 13.5 µM] | activity change, negative = cytotoxicity [9] 2.56% [at 13.5 µM] | activation [10] -4.84% [at 13.5 µM] | activity, negative = inhibition [11] -2.95% [at 12.7 µM] | activity, negative = inhibition [19] -19.7% [at 12.6 µM] | activation [12] -0.393% [at 15.8 µM] | activity change, negative = inhibition [14] -6.58% [at 18.9 µM] | activity change, negative = inhibition [15] 5.87% [at 19 µM] | activation [16] 0.309% [at 19 µM] | activity change, negative = inhibition [17] -0.0877% [at 18.9 µM]

CCN1C(=O)c2ccccc2C1Nc1ccc(OCCN2CCCCC2)cc1 (stereo unspecified)
active: Potency [19] 3.65 µM
inactive: Potency [1] | Potency [2] | Potency [3] | Potency [4] | Potency [5] | Potency [6] | Potency [7] | Potency [8] | Potency [9] | Potency [10] | Potency [11] | Potency [18] | Potency [13] | Potency [14] | Potency [15] | Potency [20] | Potency [16] | Potency [17]

NCCO
inactive and 32.4 µM (active): Potency [8]
inactive: Potency [1] | Potency [2] | Potency [3] | Potency [4] | Potency [5] | Potency [6] | Potency [9] | Potency [10] | Potency [11] | Potency [18] | Potency [12] | Potency [14] | Potency [15] | Potency [16] | Potency [17]
inactive and 36.3 µM (active): Potency [7]
active: Potency [19] 18.8 µM

CN(C)CCCNCCCN(C)C
inactive: Potency [1] | Potency [2] | Potency [3] | Potency [4] | Potency [5] | Potency [6] | Potency [7] | Potency [8] | Potency [9] | Potency [10] | Potency [11] | Potency [18] | Potency [19] | Potency [12] | Potency [14] | Potency [15] | Potency [20] | Potency [16] | Potency [17]

CCn1cc(C(=O)O)c(=O)c2cc3c(cc21)OCO3
inactive: Potency [1] | Potency [2] | Potency [3] | Potency [4] | Potency [5] | Potency [6] | Potency [7] | Potency [8] | Potency [9] | Potency [10] | Potency [18] | Potency [12] | activity change, negative = inhibition [14] -7.86% [at 18.9 µM] | Potency [15] | Potency [20] | Potency [16] | Potency [17]
